Consider 40 compounds from PubChem BioAssay (EPA / NIEHS).

SMILES strings stand for the structures. Active and inactive are the calls of the source. Rule for the calls: active = hit-call score of the fitted dose curve at least 0.9, where 1 is the maximum; inactive = score below 0.9.

Sequence of Hepatocyte nuclear factor 3-beta (Homo sapiens) (Q9Y261 whole entry, looked up): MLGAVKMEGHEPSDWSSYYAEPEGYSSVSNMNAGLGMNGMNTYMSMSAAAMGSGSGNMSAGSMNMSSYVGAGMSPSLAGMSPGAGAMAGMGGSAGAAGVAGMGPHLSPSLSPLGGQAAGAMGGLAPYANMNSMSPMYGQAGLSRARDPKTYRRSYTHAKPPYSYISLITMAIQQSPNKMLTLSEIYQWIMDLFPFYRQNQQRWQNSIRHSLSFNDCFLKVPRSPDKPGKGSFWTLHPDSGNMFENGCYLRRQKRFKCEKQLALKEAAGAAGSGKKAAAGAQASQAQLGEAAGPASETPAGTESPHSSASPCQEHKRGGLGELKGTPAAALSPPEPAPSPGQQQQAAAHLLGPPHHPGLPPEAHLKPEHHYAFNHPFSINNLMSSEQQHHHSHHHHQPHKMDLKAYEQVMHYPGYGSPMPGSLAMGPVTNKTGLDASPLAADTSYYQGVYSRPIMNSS

This assay concerns the target Hepatocyte nuclear factor 3-beta (Homo sapiens) (UniProt Q9Y261). In words: ATG_FoxA2_CIS: Attagene CIS-FACTORIAL HepG2 Assay for human Forkhead box A2 (FOXA2) (AID 2282942). The following applies: HepG2 cis-reporter transcription factor activity, 24 h; actives raise or lower the signal. How it is done:
ATG_CIS is a cell-based, multiplexed-readout assay that uses HepG2, a human liver cell line, with measurements taken at 24 hours after chemical dosing in a 24-well plate.ATG_FoxA2_CIS is one of 52 assay component(s) measured or calculated from the ATG_CIS assay. It is designed to make measurements of mRNA induction, a form of inducible reporter, as detected with fluorescence intensity signals by Reverse transcription polymerase chain reaction (RT-PCR) and Capillary electrophoresis technology.Data from the assay component ATG_FoxA2_CIS was analyzed into 1 assay endpoint. This assay endpoint, ATG_FoxA2_CIS, was analyzed with bidirectional fitting relative to DMSO as the negative control and baseline of activity. Using a type of inducible reporter, measures of mRNA for gain or loss-of-signal activity can be used to understand the reporter gene at the transcription factor-level as they relate to the gene FOXA2. Furthermore, this assay endpoint can be referred to as a primary readout, because this assay has produced multiple assay endpoints where this one serves a reporter gene function. To generalize the intended target to other relatable targets, this assay endpoint is annotated to the dna binding intended target family, where the subfamily is forkhead box protein.
Human liver HepG2 cells are transiently transfected with multiple reporter transcription units (MRTUs) in 6-well plates using FuGene 6 reagent (Roche; 3 ml FuGene/1 mg DNA). The MRTU constructs are regulated by a cis-regulating element (promoter). […] A major difference between the CIS and TRANS system is that in CIS activities of endogenous TFs are measured, whereas the TRANS assay evaluates changes in activities of exogenous, chimeric NR-Gal4 proteins. […] At the end of 24 hour incubation, total RNA was isolated using TriZol reagent (Invitrogen). The isolated RNA is then reverse-transcribed using oligo(dT) primer and Mo-MLV reverse transcriptase (Invitrogen) with DNAse I (Ambion) treatment for 30 min. The one-tenth of the produced cDNA was amplified by PCR using Taq DNA polymerase (Invitrogen) and two reporter sequence-specific primers. The PCR products were fluorescently labeled by primer extension with 6-arboxyfluorescein (6-FAM) 5'-labeled reporter sequence-specific primer (2 min at 95 C, 20 s at 68 C and 10 min at 72 C) and these products were digested with 5U of HpaI (New England Biolabs) for 2h at 37 C. The fragments were purified using Qiaquick PCR columns (Qiagen), analyzed on an ABI 3130xL genetic analyzer (Applied Biosystems) with peak positions identified by using a set of X-rhodamine (ROX)-labeled MapMarker1000 molecular weight standards (BioVentures). The raw capillary electrophoresis data was processed using Attagraph software (Attagene).
Take `O=c1[nH]c(=O)c2cn[nH]c2[nH]1`: the call was inactive. Same read-out and setting: for `Cc1ccc(C)o1` the value was “inactive”; for `CC1(C)CCC[C@]2(C)[C@H]3CCO[C@]3(C)CC[C@@H]12`, “inactive”; for `CCc1ccc(O)cc1`, “inactive”. Take `CCNCCO`: the compound was called inactive.

In the case of `CCCCSCCCC`, the compound was classed as inactive.

Turning to `Cc1c(OCC(F)(F)F)ccnc1CS(=O)c1nc2ccccc2[nH]1` (stereo not given), the call was inactive.

Consider `CCCCCCC(C)(C)S`, for which the result was inactive. In the case of `CCCCCCOC(=O)C(C)C`, the compound was classed as inactive. Regarding `CCCC(=O)c1ccccc1`, the call was inactive. As for `CCCCCC(C)=O`, the call was inactive.

In the case of `CCO/C=C1\N=C(c2ccccc2)OC1=O`, the compound was called inactive.

As to `CCCOC(=O)c1c(Cl)c(Cl)c(Cl)c(Cl)c1C(=O)OCCC`, the compound was called inactive.

What is called AC50 is the concentration at which the activity in the assay is half-maximal. `O=C1OC(=O)c2c(Cl)c(Cl)c(Cl)c(Cl)c21`: the AC50 was 33.2 µM (active). As to `CC(C)=CCCC(C)CC(=O)O` (stereo not given), the call was inactive.

With `Oc1ccc2cc(SSc3ccc4cc(O)ccc4c3)ccc2c1`, the outcome was inactive. `COC(C)(C)CC(C)=O`: the compound was classed as inactive. For the compound `COc1ccc(N=Nc2cc(C)c(N=Nc3ccc(S(=O)(=O)O)cc3)cc2OC)cc1`, the compound was classed as inactive. Same read-out and setting: for `COc1ccc(N)c([N+](=O)[O-])c1` the value was “inactive”; for `COC(C)(C)CCO`, “inactive”. For `C=C(C)C(=O)OCCOC1CC2CC1C1C=CCC21` (stereo not given), the compound was classed as inactive. On to `CC(C)c1ccccc1O`, for which the result was inactive. In the case of `O=C(Nc1ccc([N+](=O)[O-])cc1)Nc1ccc([N+](=O)[O-])cc1` (tested in a mixture with another compound), the result was inactive. Turning to `CCCSc1ccc2nc(NC(=O)OC)[nH]c2c1`, the compound was classed as inactive. In the case of `CCCC[O][Al]([O]CCCC)[O]CCCC`, the result was inactive.

As for `O=C(O)CNc1ccccc1`, the compound was classed as inactive.

`CN(c1nccc(=O)[nH]1)C1CCN(c2nc3ccccc3n2Cc2ccc(F)cc2)CC1`: the call was inactive.

For the compound `COc1cc(Cl)c(OC)cc1N`, the compound was called inactive. Take `Nc1ccc2c(O)cc(S(=O)(=O)O)cc2c1`: the compound was classed as inactive.

In the case of `CCC(Cl)C(Cl)C(Cl)CC(Cl)C(Cl)C(C)Cl` (stereo not given), the call was inactive.

As for `CCC(C)S` (stereo not given), the outcome was inactive.

Take `O=C(Nc1ccc2c(c1)Cc1ccccc1-2)C(F)(F)F`: the result was inactive.

Take `CCC(=O)O[C@@H]1C[C@H]2CC[C@]1(C)C2(C)C`: the compound was called inactive. Same read-out and setting: for `O=C(O)CCCCCCCCCCCC(=O)O` the value was “inactive”. Still for that read-out and setting: for `CS(C)=O` the value was “inactive”; for `C=C(C)C(=O)OCCOCCOCCOCCOC(=O)C(=C)C`, “inactive”; for `CC(C)C(OC(=O)c1ccccc1)C(C)(C)COC(=O)c1ccccc1` (stereo not given), “inactive”. Take `CCCCCCCCCCCC(=O)OCC(O)CO` (stereo not given): the call was inactive.

Regarding `C=C1CC[C@H](O)C/C1=C/C=C1\CCC[C@]2(C)[C@@H]([C@H](C)/C=C/[C@H](C)C(C)C)CC[C@@H]12`, the compound was classed as inactive. For `N#Cc1cscn1`, the call was inactive.
